In PubChem BioAssay (NCI):
Compounds without any hit were thinned out: in the full panel of roughly 83,000, 20% have a hit.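 Cells were grown in 96-well plates and exposed to the test compound at a single concentration for 48 hours; results are reported as percent growth, with values below 10 considered active.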 Calls of active or inactive are those of the source.

What was measured:
Assay in all cases: NCI-60 one-dose screen, 48 h (100 = growth as untreated, 0 = no growth, -100 = all killed)
Conditions in all cases: 10 µM unless noted
[1] = test system: HCT-15 colon
[2] = test system: HT29 colon
[3] = test system: SNB-75 CNS
[4] = test system: SNB-19 CNS
[5] = test system: U251 CNS
[6] = test system: PC-3 prostate
[7] = test system: SK-MEL-5 melanoma
[8] = test system: UACC-62 melanoma
[9] = test system: LOX IMVI melanoma
[10] = test system: SK-MEL-28 melanoma
[11] = test system: SK-MEL-2 melanoma
[12] = test system: EKVX NSCLC
[13] = test system: SN12C renal
[14] = test system: UO-31 renal
[15] = test system: TK-10 renal
[16] = test system: ACHN renal
[17] = test system: CAKI-1 renal
[18] = test system: A498 renal
[19] = test system: CCRF-CEM leukemia
[20] = test system: MOLT-4 leukemia

Measured: growth

CCCn1cnc2c(c1=N)C(c1ccc(Cl)cc1)c1sc3c(C)cccc3c1O2 (stereo not given)
active: [2] 5.11% | [6] 6.9% | [8] 5.02% | [18] -13.1% | [19] 3.96%
inactive: [1] 13% | [3] 26.7% | [4] 26.5% | [5] 19.4% | [7] 28.7% | [9] 19.6% | [10] 60.9% | [11] 33.5% | [12] 42.7% | [13] 17.9% | [14] 32.2% | [15] 93.3% | [16] 29.1% | [17] 29.8% | [20] 15.5%

COc1ccc(C(=O)CSc2nc3c(c(Nc4ccc(S(N)(=O)=O)cc4)n2)CCCC3)cc1
inactive: [1] 88.4% | [2] 96.4% | [3] 119% | [4] 94.1% | [5] 89.9% | [6] 83.7% | [7] 96.6% | [8] 93.5% | [9] 83% | [10] 110% | [11] 104% | [12] 96.7% | [13] 89.9% | [14] 81.1% | [15] 120% | [16] 89.9% | [17] 70.9% | [18] 86.5% | [19] 83.1% | [20] 75.7%

NS(=O)(=O)c1ccc(Nc2cc(-c3ccccc3)nc(SCC(=O)c3ccccc3)n2)cc1
inactive: [1] 99.4% | [2] 106% | [3] 91.6% | [4] 91.7% | [5] 100% | [6] 98.4% | [7] 98.6% | [8] 91.1% | [9] 97.8% | [10] 104% | [11] 105% | [12] 97.9% | [13] 96% | [14] 86% | [15] 129% | [16] 105% | [17] 90% | [18] 94.9% | [19] 98.3% | [20] 105%

CCCCCc1ccc(S(=O)(=O)Nc2cccc(-c3csc(NCCN4CCN(C)CC4)n3)c2)cc1
inactive: [2] 19.3% | [3] 92.8% | [4] 79.9% | [5] 45.7% | [6] 65.7% | [8] 85.4% | [10] 78% | [11] 102% | [12] 84.2% | [13] 90.6% | [14] 73.4% | [15] 120% | [16] 89.9% | [17] 83.1% | [18] 85.4% | [19] 16.2% | [20] 11.7%
active: [1] -13.2% | [7] -31.1% | [9] -66.9%

Cc1nn(-c2ccccc2)c2ncnc(N/N=C/c3ccccc3O)c12
active: [3] 5.46% | [7] -70.2% | [8] -11.2% | [9] 2.3% | [13] 8.87% | [14] -25.8% | [16] 3.52% | [17] 3.12% | [19] 8.92%
inactive: [1] 21.3% | [2] 24.6% | [4] 17.5% | [5] 11.2% | [6] 25.9% | [10] 23.2% | [11] 35.4% | [12] 23.7% | [15] 40.6% | [18] 58.4% | [20] 14.3%

COc1ccc(/C=N/NC(=O)c2cn(C3CC3)c3c(OC)c(N4CC5CCCNC5C4)c(F)cc3c2=O)cc1 (stereo not given)
inactive: [1] 47.6% | [2] 32.4% | [3] 93.1% | [4] 96.6% | [5] 89.4% | [6] 75.1% | [7] 87.1% | [8] 100% | [9] 19.6% | [10] 92.8% | [11] 107% | [12] 102% | [13] 81% | [14] 62.4% | [15] 116% | [16] 88.7% | [17] 82.9% | [18] 83.3% | [19] 63.6% | [20] 60.4%

Fc1ccc(-c2cc3nc(C(Cl)Cl)nc(-c4ccc(F)cc4)n3n2)cc1
inactive: [6] 16.8% | [7] 76.5% | [8] 44% | [9] 55.7% | [11] 108% | [13] 49.2% | [14] 29.3% | [15] 13.2% | [19] 33.1% | [20] 12.4%
active: [1] 8.52% | [2] -6.96% | [3] -11.6% | [4] 1.89% | [5] -39.8% | [10] -5.14% | [12] 7.26% | [16] -41.1% | [17] -18.3% | [18] -53.1%

COc1cc2nc(Cl)nc(Nc3cccc(C4=Nc5c(N)nc(N)nc5NC(c5ccc6c(c5)OCO6)C4)c3)c2cc1OC (stereo not given)
active: [5] 8.17%
inactive: [1] 33.2% | [2] 68.9% | [3] 82.2% | [4] 78.4% | [6] 63.6% | [7] 72.1% | [8] 94.8% | [9] 52.6% | [10] 106% | [11] 85.2% | [12] 86.1% | [13] 78.6% | [14] 86% | [15] 113% | [16] 94% | [17] 82.8% | [18] 105% | [19] 26.8% | [20] 27%

CCNC(=O)N1CCc2cc(OC)c(OCCc3ccc(OC)nc3)cc2C1c1ccc(C)cc1C (stereo not given)
active: [1] 6.9% | [2] 1.6% | [7] -31.6% | [9] 3.95% | [11] 1.68% | [18] -12.2%
inactive: [3] 45.8% | [4] 25.7% | [5] 11.1% | [6] 26.8% | [8] 25.6% | [10] 41.5% | [12] 39.3% | [13] 30.5% | [14] 28.5% | [15] 44.8% | [16] 25% | [17] 18.1% | [19] 27% | [20] 22.6%

COc1ccc(/C=N/NC2=NC3C(S2)N(C)C(=O)N3C)cc1 (stereo not given)
inactive: [1] 28.4% | [4] 34.6% | [5] 27.2% | [6] 32.1% | [7] 31.1% | [8] 38.3% | [9] 32.7% | [10] 53.5% | [11] 29.9% | [12] 38.5% | [13] 44.3% | [14] 45% | [15] 76.2% | [16] 42.7% | [17] 24% | [19] 15.5% | [20] 20.3%
active: [2] 8.29% | [3] 8.09% | [18] -17.5%

O=C(NNc1nc2cc(F)ccc2n2cccc12)c1ccncn1
active: [3] -2.99% | [7] -22.1% | [8] 4.91% | [9] 7.82% | [19] 8.88%
inactive: [1] 25.8% | [2] 28.3% | [4] 25.1% | [5] 12.9% | [6] 35.6% | [10] 23.5% | [11] 26.4% | [12] 11.2% | [13] 21.3% | [14] 18.6% | [15] 31.7% | [16] 13.3% | [17] 16.5% | [18] 14.6% | [20] 11.7%

O=C1CCCC2=C1C(c1c[nH]c3ccc(Br)cc13)Cc1cc(Br)ccc1N2 (stereo not given)
inactive: [1] 26.5% | [2] 12.2% | [3] 39.8% | [4] 32.6% | [5] 31.6% | [7] 43% | [8] 10.4% | [9] 14.1% | [10] 54.3% | [11] 25.3% | [12] 41.9% | [13] 34.5% | [14] 36.3% | [15] 94.8% | [16] 36.2% | [17] 24.7% | [18] 13.5% | [20] 21.5%
active: [6] 9.76% | [19] 6.67%

O=S(=O)(Oc1ccc(-c2nnc(Nc3ccccc3)s2)cc1)C(F)(F)C(F)(F)C(F)(F)C(F)(F)C(F)(F)C(F)(F)F
inactive: [1] 98.7% | [2] 109% | [3] 99.9% | [4] 101% | [5] 107% | [6] 110% | [7] 108% | [8] 90.8% | [9] 99.8% | [10] 105% | [11] 106% | [12] 99.1% | [13] 98.7% | [14] 98.2% | [15] 109% | [16] 103% | [17] 92.7% | [18] 99.5% | [19] 102%
active: [20] -29.1%

NS(=O)(=O)c1ccc(Nc2nc(N/N=C/c3ccccn3)nc(Nc3ccccc3)n2)cc1
active: [2] 6.29% | [3] -25.4% | [4] 9.62% | [5] -55.2% | [6] -7.87% | [7] -84.8% | [8] -49.3% | [9] -43.7% | [10] -64.3% | [11] -82% | [13] 2.73% | [15] 2.56% | [17] -25.3% | [18] -67.6% | [19] 5.99% | [20] 3.13%
inactive: [1] 17.6% | [12] 13.3% | [14] 17.4% | [16] 17.5%

O=[N+]([O-])c1cc(/C=N/Nc2nc(N/N=C/c3ccc(Cl)c([N+](=O)[O-])c3)nc(N3CCCCC3)n2)ccc1Cl
inactive: [1] 49.7% | [3] 136% | [4] 72.6% | [5] 18.5% | [6] 53.4% | [7] 77.8% | [8] 43.1% | [9] 66% | [10] 62.2% | [11] 80.7% | [12] 78% | [13] 72.3% | [14] 47.5% | [15] 93.8% | [16] 35.2% | [17] 72.4% | [18] 108% | [19] 61.3% | [20] 42.3%
active: [2] 7.43%
